Test results reported in PubChem BioAssay AID1347418 (Sanford-Burnham Center for Chemical Genomics, 2020).
In all, about 1,300 compounds went through this assay and about 750 (58%) were called active. The list shows a part of the results. Unmarked numbers belong to inactive results.

Biological target: Sulfhydryl oxidase 1 (Homo sapiens) (UniProt O00391)
Assay: QSOX1 enzyme inhibitors, primary screen, biochemical, ROS-Glo H2O2 luminescence, HTS (AID 1347418)
Conditions: recombinant QSOX1, ROS-Glo H2O2 luminescence; at 12.5 µM; hits give high values; active = any value above zero

Sulfhydryl oxidase 1 (Homo sapiens), sequence (O00391 whole entry, looked up): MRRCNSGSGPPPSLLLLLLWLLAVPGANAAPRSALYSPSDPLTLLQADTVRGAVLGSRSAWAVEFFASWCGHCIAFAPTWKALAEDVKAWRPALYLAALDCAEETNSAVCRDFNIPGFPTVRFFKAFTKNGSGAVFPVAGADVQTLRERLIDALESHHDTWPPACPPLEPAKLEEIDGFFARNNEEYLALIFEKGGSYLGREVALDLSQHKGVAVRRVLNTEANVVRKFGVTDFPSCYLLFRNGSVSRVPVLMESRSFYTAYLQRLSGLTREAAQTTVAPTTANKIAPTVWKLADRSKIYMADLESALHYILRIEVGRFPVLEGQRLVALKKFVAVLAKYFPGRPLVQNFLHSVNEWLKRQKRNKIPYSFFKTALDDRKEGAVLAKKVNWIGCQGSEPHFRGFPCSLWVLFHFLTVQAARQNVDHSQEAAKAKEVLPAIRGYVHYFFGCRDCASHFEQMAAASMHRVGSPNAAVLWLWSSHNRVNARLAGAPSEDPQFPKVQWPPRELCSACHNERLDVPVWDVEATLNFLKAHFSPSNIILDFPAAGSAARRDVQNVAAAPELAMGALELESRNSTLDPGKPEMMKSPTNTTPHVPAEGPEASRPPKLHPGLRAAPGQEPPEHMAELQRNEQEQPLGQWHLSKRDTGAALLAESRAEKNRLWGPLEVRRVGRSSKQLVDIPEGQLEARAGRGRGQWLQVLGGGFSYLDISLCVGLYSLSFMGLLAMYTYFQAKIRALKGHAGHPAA

SMILES	inhibition
CC(C)NC[C@H](O)COc1cccc2ccccc12	-2.1%
C=CCN1CCc2c(cc(O)c(O)c2Br)[C@@H](c2ccccc2)C1	26.8% (active)
CN(C)CC[C@@H](c1ccc(Br)cc1)c1ccccn1	7.7% (active)
COc1cc2nc(N3CCN(C(=O)C4CCCO4)CC3)nc(N)c2cc1OC (configuration not stated)	0.3% (active)
c1ccc(-c2ccccn2)nc1	7.3% (active)
Cc1ccc(S(=O)(=O)NC(=O)NN2CCCCCC2)cc1	4.7% (active)
C[C@]12CC[C@@H]3c4ccc(O)cc4C[C@@H](CCCCCCCCCS(=O)CCCC(F)(F)C(F)(F)F)[C@H]3[C@@H]1CC[C@@H]2O (some centres not stated)	-4.8%
CCOC(=O)C(C)Oc1cccc2c(=O)n(CC(=O)Nc3ccc4c(c3)OCCO4)ccc12 (configuration not stated)	-3.2%
CCO/C([O-])=N/c1c[n+](N2CCOCC2)no1	-1.5%
CC1(C)C(=O)N(CCN2CCC(C(=O)c3ccc(F)cc3)CC2)c2ccccc21	-1.4%
C[C@H](O)C(=O)C1=Nc2c(nc(N)[nH]c2=O)NC1	0.2% (active)
CC(N)=O	4.6% (active)
CCNC(=O)N1CCN(CCCC(c2ccc(F)cc2)c2ccc(F)cc2)CC1	-0.9%
CCN1CCc2nc(N)oc2CC1	2.8% (active)
COc1ccc(NC=O)c(C(=O)CCNC(C)=O)c1	-0.8%
CCCC(CCC)C(=O)O	-0.3%

SMILES	inhibition
CC(CCc1ccccc1)NCC(O)c1ccc(O)c(C(N)=O)c1 (configuration not stated)	2.1% (active)
Cc1cc2c(cc1Cl)N(C(=O)Nc1ccc(Oc3cccnc3C)nc1)CC2	1.2% (active)
Brc1c(Br)c(Br)c2n[nH]nc2c1Br	1% (active)
CN(C)[C@@H]1C(=O)C(C(N)=O)=C(O)[C@@]2(O)C(=O)C3=C(O)c4c(O)ccc(Cl)c4[C@@H](O)[C@H]3C[C@@H]12	9.5% (active)
COc1ccccc1N1CCN(CCCNc2c(C)c(=O)n(C)c(=O)n2C)CC1	7.4% (active)
NC1(C(=O)O)CC1	5.5% (active)
N=S(=O)([O-])Cc1noc2c1C=C[C+]=C2	-4.8%
O=C1Cc2cc(CCN3CCN(c4nsc5ccccc45)CC3)c(Cl)cc2N1	8.8% (active)
Cc1nc2sccn2c(=O)c1CCN1CCC(=C(c2ccccc2)c2ccc(F)cc2)CC1	1.2% (active)
O=S(=O)(c1cccc2c(Cl)cccc12)N1CCCNCC1	0.5% (active)
Clc1nccc2c1ccc1ccccc12	-1.8%
CN1C(=O)CC[C@H]1c1cccnc1	-4%
N[C@@H]1CONC1=O	-12.8%
CCCCCCN(CCCCCC)C(=O)Cc1c(-c2ccc(F)cc2)[nH]c2ccccc12	-2.9%
C[C@H]1CC2C3CCC4=CC(=O)C=C[C@]4(C)[C@@]3(Cl)[C@@H](O)C[C@]2(C)[C@@]1(O)C(=O)CO (some centres not stated)	8.8% (active)
COc1cc2c(CCNC(C)=O)c[nH]c2cc1O	45.2% (active)
